Measured values: PubChem BioAssay (EPA / NIEHS)
Where “and” joins values, the source holds several entries; their conditions need not be identical. Equal entries are not always repeated. Results filed as inconclusive are left out. The source holds several records for some structures; these can differ, active in one and inactive in another. Calls of active or inactive are those of the source. The calls were made as follows: active = hit-call score of the fitted dose curve at least 0.9, where 1 is the maximum; inconclusive = response in the unintended direction; inactive = score below 0.9.

Key:
[1] = biological target: Cellular tumor antigen p53 (Homo sapiens) (UniProt P04637); test: TOX21_p53_BLA_p5_ratio: Tox21 HCT-116 p53 Agonism Beta-lactamase Assay, Ratio, Phase 5 (AID 2283599)
Cellular tumor antigen p53 (Homo sapiens), sequence (P04637 whole entry, looked up): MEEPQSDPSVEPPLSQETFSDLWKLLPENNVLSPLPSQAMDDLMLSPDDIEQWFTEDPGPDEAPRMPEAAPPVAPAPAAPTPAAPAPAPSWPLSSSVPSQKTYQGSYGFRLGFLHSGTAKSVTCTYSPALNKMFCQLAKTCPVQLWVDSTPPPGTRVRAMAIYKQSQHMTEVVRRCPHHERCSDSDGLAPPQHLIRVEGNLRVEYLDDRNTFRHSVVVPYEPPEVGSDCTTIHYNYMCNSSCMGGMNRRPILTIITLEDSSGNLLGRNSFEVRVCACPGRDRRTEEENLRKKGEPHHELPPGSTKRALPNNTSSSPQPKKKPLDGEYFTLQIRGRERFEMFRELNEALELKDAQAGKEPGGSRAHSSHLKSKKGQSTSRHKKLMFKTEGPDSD
How it was run: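 Beta-lactamase reporter ratio (blue 460 nm over green 530 nm, 405 nm excitation) after 2 h CCF4-AM loading, in HCT-116 cells exposed 16 h at 37 C to compounds pinned at 217-fold dilution. Increases relative to DMSO baseline scored.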

[2] = TOX21_p53_BLA_p5_viability: Viability Assessment in the Tox21 HCT-116 p53 Agonism Beta-lactamase Assay, Phase 5 (AID 2283600)
How it was run: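 Viability came from CellTiter-Glo ATP luminescence, read after 30 min at room temperature. Before this, HCT-116 p53-bla cells (4000/well) had 16 hours of compound exposure at 37C, with DMSO stocks diluted 217-fold on transfer.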

[3] = biological target: Cellular tumor antigen p53 (Homo sapiens) (UniProt P04637); test: TOX21_p53_BLA_p4_ratio: Tox21 HCT-116 p53 Agonism Beta-lactamase Assay, Ratio, Phase 4 (AID 2283601)
How it was run: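 Signal is the blue/green (460nm/530nm) ratio of cleaved versus uncleaved CCF4-AM substrate, read after 2 h substrate loading. Cells were HCT116 carrying the p53-responsive beta-lactamase reporter, dosed 16 h at 37C, 5% CO2; CellTiter-Glo measured in parallel.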

[4] = Tanguay_ZF_120hpf_MORT_legacy: (Legacy) Oregon State University Tanguay Lab 120 Hour Post-fertilization zebrafish Assay for Mortality (AID 2283633);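 as to AC50: fitted as increase in binary mortality versus DMSO negative control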
How it was run: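 Static waterborne exposure from 6 to 120 hpf at 28C of single dechorionated wild-type (5D) embryos per well, 0.64% DMSO final. Death recorded present/absent by brightfield at 24 and 120 hpf.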

[5] = Tanguay_ZF_120hpf_YSE_legacy: (Legacy) Oregon State University Tanguay Lab 120 Hour Post-fertilization zebrafish Assay for Yolk Sac Edema (AID 2283634);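 as to AC50: actives raise the incidence of yolk sac edema above the DMSO baseline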
How it was run: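 Presence or absence of yolk sac edema was recorded at 120 hpf in surviving larvae. These were wild-type Tropical 5D embryos, chorion removed at 4 hpf, held in static exposure at 28C from 6 hpf with 0.64% DMSO vehicle.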

[6] = Tanguay_ZF_120hpf_AXIS_legacy: (Legacy) Oregon State University Tanguay Lab 120 Hour Post-fertilization zebrafish Assay for Body Axis Malformation (AID 2283635);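 as to AC50: potency for an increased fraction of larvae scored with body axis malformation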
How it was run: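 Binary scoring of axis defects at 120 hpf under brightfield, fitted positive versus DMSO. Tropical 5D embryos, chorion removed by pronase at 4 hpf, were singly exposed in sealed, dark plates at 28C from 6 hpf; DMSO 0.64% final.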

[7] = Tanguay_ZF_120hpf_EYE_legacy: (Legacy) Oregon State University Tanguay Lab 120 Hour Post-fertilization zebrafish Assay for Eye Malformation (AID 2283636);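 also: binary presence or absence of eye malformation scored by brightfield in 120 hpf larvae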
How it was run: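 Binary brightfield scoring of eye defects at 120 hpf after static exposure from 6 hpf of single pronase-dechorionated wild-type embryos (28C, 0.64% DMSO). Non-mortality endpoints omitted where embryos died; fit vs DMSO.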

[8] = Tanguay_ZF_120hpf_SNOU_legacy: (Legacy) Oregon State University Tanguay Lab 120 Hour Post-fertilization zebrafish Assay for Snout Malformation (AID 2283637)
How it was run: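 Binary snout-malformation call at 120 hpf in wild-type 5D embryos, chorion removed by pronase, under static exposure from 6 hpf at 28C (0.64% DMSO). Embryos dying by 24 or 120 hpf excluded.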

[9] = Tanguay_ZF_120hpf_JAW_legacy: (Legacy) Oregon State University Tanguay Lab 120 Hour Post-fertilization zebrafish Assay for Jaw Malformation (AID 2283638);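 as to AC50: active means more embryos with jaw malformation than DMSO controls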
How it was run: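 Binary jaw-malformation call at 120 hpf by brightfield microscopy. Embryos (Tropical 5D strain, chorion removed at 4 hpf) were dosed statically at 6 hpf, one per well, at 28C with 0.64% DMSO. Embryos that died were not scored.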

[10] = Tanguay_ZF_120hpf_OTIC_legacy: (Legacy) Oregon State University Tanguay Lab 120 Hour Post-fertilization zebrafish Assay for Otic Vesicle Malformation (AID 2283639)
How it was run: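 Statically exposed wild-type 5D zebrafish embryos, kept sealed and dark at 28C through 120 hours post fertilization, were examined by brightfield microscopy for otic vesicle defects. Responses were recorded as present or absent and analysed relative to DMSO.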

Measured: AC50

CCCCCCCCCCCCN1CCCC1=O
inactive: [3] | [6] | [7] | [8] | [10]
active: [1] 63.2 µM | [2] 45.3 µM | [4] 27.6 µM | [5] 47.3 µM | [9] 46.6 µM

COc1ccc([N+](=O)[O-])cc1N
inactive: [1] | [2] | [3] | [4] | [5] | [6] | [7] | [8] | [9] | [10]

COCC(C)O (centres undefined)
inactive: [1] | [2] | [3] | [4] | [5] | [6] | [7] | [8] | [9] | [10]

NC(=O)N1C(=O)C(C(=O)c2cc(Cl)cs2)c2cc(F)c(Cl)cc21 (centres undefined)
active: [1] 7.17 µM | [3] 14 µM | [4] 1.44 µM
inactive: [2] | [5] | [6] | [7] | [8] | [9] | [10]

Cc1ccc(S(=O)(=O)O)c(C)c1
inactive: [1] | [2] | [3]

CCC(C)(C)C1CCC(O)CC1 (centres undefined)
inactive: [1] | [2] | [3] | [4] | [5] | [6] | [7] | [8] | [9] | [10]

CC[C@H](c1ccc(O)cc1)[C@@H](CC)c1ccc(O)cc1
inactive: [1] | [2] | [3] | [4] | [5] | [6] | [7] | [8] | [9] | [10]
active: [1] 67.1 µM | [2] 75.7 µM | [3] 60.1 µM

Cc1oc(-c2ccccc2)nc1CCOc1ccc(C[C@H](Nc2ccccc2C(=O)c2ccccc2)C(=O)O)cc1
inactive: [5] | [6] | [7] | [8] | [9] | [10]
active: [1] 56 µM | [2] 15.5 µM | [3] 41.6 µM | [4] 12.9 µM

O=[N+]([O-])c1ccc(O)cc1
inactive: [1] | [2] | [3] | [4] | [5] | [6] | [7] | [8] | [9] | [10]

O=C(OCCOCCOC(=O)c1ccccc1)c1ccccc1
inactive: [1] | [2] | [3] | [4] | [5] | [6] | [7] | [8] | [9] | [10]

O=c1c(-c2ccc(O)cc2)coc2cc(O)ccc12
inactive: [1] | [2] | [3] | [4] | [5] | [6] | [7] | [8] | [9] | [10]

CC1=C(/C=C/C(C)=C/C=C/C(C)=C/C(=O)O)C(C)(C)CCC1
inactive: [1] | [2] | [3]
active: [1] 86.9 µM | [4] 1.54 µM | [5] 0.214 µM | [7] 0.0999 µM | [8] 0.183 µM | [9] 0.144 µM | [10] 0.211 µM

CC(C)(C)c1ccc(O)c(C(C)(C)C)c1
active: [1] 57.1 µM and 60.2 µM | [2] 42.7 µM | [3] 72.4 µM
inactive: [2] | [3] | [4] | [5] | [6] | [7] | [8] | [9] | [10]

CC(O)CO (centres undefined)
inactive: [1] | [2] | [3] | [4] | [5] | [6] | [7] | [8] | [10]

CN1CCN(c2ccccc2/C=C2\SCCN(c3ccc(Cl)c(Cl)c3)C2=O)CC1
active: [1] 86 µM | [2] 83.7 µM
inactive: [3] | [4] | [5] | [6] | [7] | [8] | [9] | [10]

CC#C[C@]1(O)CC[C@H]2[C@@H]3CCC4=CC(=O)CCC4=C3[C@@H](c3ccc(N(C)C)cc3)C[C@@]21C
active: [1] 72.6 µM and 22 µM | [3] 65.8 µM and 20.7 µM | [5] 73.3 µM | [6] 82.8 µM
inactive: [2] | [4] | [7] | [8] | [9]

CC(C)(C)CC(C)(C)c1ccc(O)c(-n2nc3ccccc3n2)c1
inactive: [1] | [2] | [3] | [4] | [5] | [6] | [7] | [8] | [9] | [10]

c1ccc2cc3c(ccc4ccccc43)cc2c1
inactive: [1] | [2] | [3] | [4]
active: [5] 41.6 µM | [6] 12.5 µM | [7] 45.6 µM | [8] 46.5 µM | [9] 49.1 µM | [10] 40.6 µM

CCCCCCCCCCCCCC[N+](C)(C)C
inactive: [1] | [2]
active: [1] 31.2 µM and 16.1 µM | [2] 76.6 µM and 45.3 µM | [3] 63.8 µM and 26.6 µM and 23.1 µM

CCCOc1sc(C(=O)N2CCC(c3cc(CN)ccc3F)CC2)c(C)c1Br
active: [1] 80.7 µM | [2] 80.1 µM | [3] 72.2 µM
inactive: [4] | [5] | [6] | [7] | [9] | [10]

O=C(O)Cc1cc(I)c(Oc2cc(I)c(O)c(I)c2)c(I)c1
inactive: [5] | [10]
active: [1] 30.6 µM | [2] 49.3 µM | [3] 33.1 µM | [4] 8.91 µM | [6] 0.0204 µM | [7] 0.0114 µM | [8] 0.00601 µM | [9] 0.00848 µM

CCCCC(CC)COC(=O)CCCCC(=O)OCC(CC)CCCC (centres undefined)
inactive: [1] | [2] | [3] | [4] | [5] | [6] | [7] | [8] | [9] | [10]

CCc1ccc(CCOc2ccc(CC3SC(=O)NC3=O)cc2)nc1 (centres undefined)
inactive: [1] | [2] | [3] | [4] | [5] | [6] | [7] | [8] | [9] | [10]

Oc1cc2ccccc2c2ccccc12
active: [1] 11.6 µM | [2] 13.3 µM | [3] 20.4 µM | [4] 14 µM | [5] 38.3 µM | [6] 10.4 µM | [7] 40 µM | [8] 14.3 µM | [9] 9.87 µM | [10] 10.8 µM

c1ccc2c(c1)Cc1ccccc1-2
inactive: [1] | [2] | [3] | [4] | [5] | [6] | [7] | [8] | [9] | [10]
active: [1] 87.3 µM

CCN(CC)CCNc1ccc(CNC=O)c2sc3ccc(OC)cc3c(=O)c12
active: [1] 29 µM | [3] 12.1 µM
inactive: [2] | [4] | [5] | [6] | [7] | [9]

CCCCCCCC(=O)O
inactive: [1] | [2] | [3] | [4] | [5] | [6] | [7] | [8] | [9] | [10]

CCCCCCCCC(=O)O
inactive: [1] | [2] | [3] | [4] | [5] | [6] | [7] | [8] | [9] | [10]

Oc1cccc(O)c1
inactive: [1] | [2] | [3] | [4] | [5] | [6] | [7] | [8] | [9] | [10]
